# Inconclusive results are not listed. Where a call stands in place of a potency, no number is given. Some compounds were tested as several samples or in several runs, with calls that do not always agree. Unmarked numbers belong to inactive results. The source made the active and inactive calls. Calls come from the whole dose curve; as a rule, active = well fitted cell-killing curve with a large enough effect; inconclusive = small, poorly fitted or top-dose-only effect, or effect the other way; inactive = no such curve, though single readings can be large or run the other way.
# What was measured:
# [1] = Viability qHTS for spleen associated tyrosine kinase inhibitor (SYKi) naive MV4-11 cells (AID 1963823); note: nearly all actives have a fitted effect of over 40% in size
# Method in brief: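 qHTS, SYK inhibitor-naive MV4-11; 500 cells/well; 72 hr compound exposure, 37 C; CellTiter-Glo added, 10 min RT; luminescence read.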
# [2] = Viability qHTS for spleen associated tyrosine kinase inhibitor (SYKi) drug resistant MV4-11 cells (AID 1963824); note: nearly all actives have a fitted effect of over 35% in size
# Method in brief: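 SYK inhibitor-resistant MV4-11 AML cells, 500 per well, added to predispensed compounds and incubated 72 hr at 37 C, 5% CO2. Viability measured by CellTiter-Glo luminescence after 10 min at room temperature.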
# Potency is the fitted concentration of half-maximal effect.
smiles,measurement,setting,value
CC(=O)/C=C/C1C(C)CC(O[C@@H]2O[C@H](CO)[C@@H](O)[C@H](O)[C@H]2O)CC1(C)C (stereo partly drawn),Potency,[1],inactive
O=C(O[C@@H]1O[C@H](CO)[C@@H](O)[C@H](O)[C@H]1O)c1ccccc1,Potency,[1],inactive
CC(O)C(O)/C=C/C=C/C(=O)O[C@@H]1C=C(C(=O)O)[C@](O)(CO)[C@@]2(C)CCCC(C)(C)[C@H]12 (stereo partly drawn),Potency,[1],inactive
C[C@@H]1C[C@H]2O[C@@H]2/C=C\C=C\C(=O)Cc2c(Cl)c(O)cc(O)c2C(=O)O1,Potency,[1],32.1 nM (active)
same,viability (% of control),[1],9.93% [at 9.25 µM]
same,Potency,[2],71.8 nM (active)
CCC(=O)O[C@H]1C(C)(C)[C@H]([C@@H](O)C(=O)OC)[C@]2(C)C(=O)[C@@]1(O)[C@H]1O[C@]13C1CC(=O)O[C@@H](c4ccoc4)[C@]1(C)CCC32 (stereo partly drawn),Potency,[1],inactive
CC1(C)CC[C@]2(C(=O)O)CC[C@]3(C)C(=CCC4[C@@]5(C)C[C@@H](O)[C@H](O)[C@@](C)(CO)C5CC[C@]43C)C2C1 (stereo partly drawn),Potency,[1],inactive
same,Potency,[2],7960 nM (active)
CC(=O)O[C@H](C[C@@H](C)[C@H]1C(=O)[C@H](O)[C@@]2(C)[C@@H]3CCC4C(C)(C)[C@@H](O[C@@H]5OC[C@H](O)[C@H](O)[C@H]5O)CC[C@@]45C[C@@]35CC[C@]12C)[C@@H]1OC1(C)C (stereo partly drawn),Potency,[1],inactive
COc1c2c(c(C)c3c1C(=O)OC3)OC1(C)CC(O)C34OC(O)(CCC3(C)C1C2)OC4(C)C (stereo not drawn),Potency,[1],inactive
COc1ccc(C2=CC(=O)OC2Cc2ccc(O)cc2)c(O)c1 (stereo not drawn),Potency,[1],inactive
COc1cc2c(cc1O)[C@H](c1ccc(O[C@@H]3O[C@H](CO)[C@@H](O)[C@H](O)[C@H]3O)c(OC)c1)[C@@H](CO)[C@](O)(CO)C2,Potency,[1],inactive
CC(C)CCC1(O)C(=O)C(C)(C)C(O[C@@H]2O[C@H](CO)[C@@H](O)[C@H](O)[C@H]2O)C(C)(C)C1O (stereo partly drawn),Potency,[1],inactive
same,Potency,[2],inactive
CC(=O)OC[C@]12[C@H](OC(C)=O)C(=O)[C@@H]3[C@@H](OC(C)=O)[C@@]14O[C@@]3(C)COC(=O)c1cccnc1[C@@H](C)[C@H](C)C(=O)O[C@@H]([C@H](O)[C@@H]2OC(C)=O)[C@]4(C)O,Potency,[1],inactive
same,Potency,[2],inactive
CCOc1ccc(-c2ccc(Cn3c(CC(C)(C)C(=O)O)c(SC(C)(C)C)c4cc(OCc5ccc(C)cn5)ccc43)cc2)cn1,Potency,[1],inactive
CSC(=O)OCC1=C[C@@H]2OC(=O)C3=CO[C@@H](O[C@@H]4O[C@H](CO)[C@@H](O)[C@H](O)[C@H]4O)[C@H]1[C@@H]32,Potency,[1],inactive
CC1C2=CC(=O)OC2(O)CC2C1C(OC(=O)c1ccccc1)C(OC(=O)c1ccccc1)C1(O)C2(C)CCC(O)C1(C)C(=O)O (stereo not drawn),Potency,[1],inactive
same,Potency,[2],inactive
COc1ccc(CCC(=O)c2c(O)cc(O)cc2O[C@@H]2O[C@H](CO)[C@@H](O)[C@H](O)[C@H]2O)cc1,Potency,[1],7960 nM (active)
C=C1CC[C@H]2[C@@](C)(CCC(O)[C@@]2(C)CO)[C@@H]1/C=C/C(=C\C(=O)O)C(=O)O (stereo partly drawn),Potency,[1],inactive
same,Potency,[2],inactive
COC(=O)C1=COC(OC2OC(CO)C(O)C(O)C2O)C2C(C)C(OC(C)=O)C(OC(=O)c3ccccc3)C12 (stereo not drawn),Potency,[1],inactive
CC(C/C=C/C(C)(C)O)C1CCC(C)(O)C(O)C1 (stereo not drawn),Potency,[1],inactive
same,Potency,[2],inactive
O=C(OC[C@H]1O[C@H](O[C@H]2CO[C@H](CO)[C@@H](O)[C@@H]2O)[C@H](O)[C@@H](O)[C@H]1O)c1ccccc1,Potency,[1],inactive
O=C(/C=C/c1ccc(O)cc1)OC[C@H]1O[C@@H](O/C(=C\c2ccccc2)C(=O)O)[C@H](O)[C@@H](O)[C@@H]1O,Potency,[1],inactive
CC(C)c1nc(-c2ccc(NC(=O)Nc3cccc(C(F)(F)F)c3)c3ccccc23)c2c(N)nccn12,Potency,[1],366 nM (active)
same,Potency,[2],411 nM (active)
C=C1CC[C@@H]2[C@](C)(CO)[C@H](O)CC[C@@]2(C)[C@@H]1C/C=C1/C(=O)OC[C@H]1O,Potency,[1],2630 nM (active)
COc1cc(C(C)=O)ccc1O[C@@H]1O[C@H](CO[C@@H]2O[C@@H](C)[C@H](O)[C@@H](O)[C@H]2O)[C@@H](O)[C@H](O)[C@H]1O,Potency,[1],inactive
same,Potency,[2],inactive
COc1ccc(N2CCN(CCCNC(=O)Cn3c(=O)c4cccn4c4c(C)ccnc43)CC2)cc1,Potency,[1],inactive
CN(C)CCn1cc(S(=O)(=O)c2cccc(F)c2)c2cccnc21,Potency,[1],inactive
same,Potency,[2],inactive
COc1cc(/C=C/C(=O)O[C@@H]2O[C@H](CO)[C@@H](O)[C@H](O)[C@H]2O)ccc1O,Potency,[1],inactive

# — PubChem BioAssay (NCATS)
